Dicer inh = blocks human Dicer maturation of pre-miR-21; Q9UPY3; cat-ELCCA pre-miR-21 Dicer processing, chemiluminescence; hits give high values; z-score at 25 µM; 6% of 47,000 active; AID 1347074; in the data active means z-score above about 3, passing the limit was not always enough;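 further: plate controls were vehicle for no effect and no enzyme for full effect; higher signal means more uncleaved substrate so more Dicer inhibition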
Starred values were filed as active, the others as inactive. The full list was thinned out, with hits kept by preference.

Cc1ccc2cccc(OS(=O)(=O)c3cc(Cl)cc(Cl)c3)c2n1 was read as Dicer inh -2.27.
For O=c1[nH]c(SCc2ccc(Cl)cc2Cl)nc2ccccc12 the results were Dicer inh 3.7*.
Screening CC1=C(C(=O)OC2CCCC2)C(c2cccc(F)c2)C2=C(CC(C)(C)CC2=O)N1 (configuration not stated) returned Dicer inh 0.52.
For Nc1ncnc2c1nc(N/N=C/c1c(Cl)cccc1Cl)n2[C@H]1O[C@@H](CO)[C@H](O)[C@@H]1O the results were Dicer inh 1.66.
O=C(CSc1nc2ccccc2c(=O)n1-c1cccnc1)c1cccs1 was read as Dicer inh -0.48.
CC(C)(CC(=O)O)CC(=O)N1CCN(c2ccccn2)CC1 was read as Dicer inh 4.06*.
Screening CCCCCCCSc1nnc2[nH]c(=O)cc(N)n12 returned Dicer inh 2.46.
For COc1ccc(-c2noc(COc3ccc4c(c3)CCCC4)n2)cc1 the results were Dicer inh 2.19.
`CCOC(=O)c1c(C)n(CCOc2ccccc2)c2c1cc(O)c1ccccc12` gave Dicer inh 0.63.
`CCOC(=O)c1cnc(Nc2ccccc2)nc1C(F)(F)F` gave Dicer inh -0.23.
`CN(N)C(=S)Nc1cc(Cl)ccc1Cl` gave Dicer inh 1.23.
`CN(CCc1ccccn1)Cc1ccccn1` gave Dicer inh -1.03.
For Cc1sc2nc(SCCCC(=O)NCCO)nc(N)c2c1C the results were Dicer inh 2.94.
O=C(CC1(O)C(=O)N(Cc2ccccc2Cl)c2ccccc21)c1ccncc1 (configuration not stated) was read as Dicer inh 1.51.
For CCc1nc(CN2CCN(c3ccc(F)cc3)CC2)c(C)[nH]1 the results were Dicer inh -0.43.
Screening COc1cc(OC)cc(-c2nc(-c3cccc(C)c3)no2)c1 returned Dicer inh -0.47.
For O=C(Nc1ccc(N2CCOCC2)nc1)C1CC(=O)N(Cc2ccco2)C1 (configuration not stated) the results were Dicer inh 1.71.
CCOC(=O)c1cnc(NNC(C)=O)nc1C(F)(F)F was read as Dicer inh 3.07*.
O=C1CC(c2cccc(Cl)c2)Cc2nc(N3CCN(Cc4ccc5c(c4)OCO5)CC3)ncc21 (configuration not stated) was read as Dicer inh 0.07.
`Cc1ccc(-n2c(=O)[nH]c3c(sc4nnc(-c5ccccc5)c(-c5ccccc5)c43)c2=O)cc1` gave Dicer inh 0.41.
`COc1ccc(OC)c(S(=O)(=O)Nc2cc(Cl)c3oc(=O)sc3c2)c1` gave Dicer inh -0.17.
`C=CCN1C(=O)/C(=C\c2ccc(OCc3ccccc3)cc2)N=C1c1ccccc1` gave Dicer inh 0.88.
For COC(=O)C1=C(C)NC2=C(C(=O)CCC2)C1c1ccc(C)cc1 (configuration not stated) the results were Dicer inh -0.25.
`CCOC(=O)N1CCC(NC(=O)CNC(=O)c2ccco2)CC1` gave Dicer inh -0.81.
For Cc1ccccc1OCC(O)Cn1cnc2ccccc21 (configuration not stated) the results were Dicer inh 2.05.
Cc1ccc(-c2cc(=O)n(-c3nc4ccccc4[nH]3)[nH]2)cc1 was read as Dicer inh -0.75.
`O=C(NCc1ccccc1)c1nn2c(c1Br)NC(c1ccccc1)CC2C(F)(F)F` (configuration not stated) gave Dicer inh 5.25*.
`CC1=C(C(=O)OCC2CCCO2)C(c2coc3ccc(Cl)cc3c2=O)C2=C(CCCC2=O)N1` (configuration not stated) gave Dicer inh 2.06.
COc1ccc(-c2noc(Cc3ccccc3)n2)cc1 was read as Dicer inh 0.02.
CCOC(=O)CSC1=C(C#N)C(c2ccco2)C(C(=O)Nc2ccccc2)=C(C)N1 (configuration not stated) was read as Dicer inh -0.47.
Screening N#Cc1c(NC(=O)COc2ccc(Cl)cc2)sc2c1CCCC2 returned Dicer inh -0.23.
Screening CC(C)(C)c1ccc(C2Nc3cccc4cccc(c34)N2)cc1 returned Dicer inh 4.96*.
Screening Cc1ccc2oc(-c3ccccc3)c(O)c(=O)c2c1 returned Dicer inh 1.83.
O=S(=O)(c1ccccc1)c1ccc(S(=O)(=O)N2CCCC2)s1 was read as Dicer inh -0.58.
Screening N#Cc1cn(Cc2cccc(Cl)c2)c(=O)[nH]c1=O returned Dicer inh 1.21.
For O=C(NC1CCCCC1)c1cnn2c1NC(c1ccc(Br)cc1)CC2C(F)(F)F (configuration not stated) the results were Dicer inh 5.56*.
Screening O=C(O)c1cc2cc([N+](=O)[O-])ccc2oc1=O returned Dicer inh 0.39.
For COC(=O)CCCN1C(=O)NC2NC(=O)NC21 (configuration not stated) the results were Dicer inh 0.72.
CCn1c(NCc2c(O)ccc3ccccc23)nc2ccccc21 was read as Dicer inh -0.45.
CCN(CC)CCn1c(NCc2ccccc2O)nc2ccccc21 was read as Dicer inh 6.11*.
`CCCN1C(=O)C2(/C(=C(/O)c3ccc(F)cc3)C(=O)C(=O)N2CCCOC)c2ccccc21` (configuration not stated) gave Dicer inh 3.62*.
For O=S1(=O)CC(Sc2ccccc2)c2ccccc21 (configuration not stated) the results were Dicer inh -0.27.
For CCCn1c(SCCO)nc2ccccc21 the results were Dicer inh 0.15.
`O=C(Cn1cc(C(=O)c2ccco2)c2ccccc21)NCc1cccs1` gave Dicer inh -1.13.
For O=c1[nH]nc(N2CCCCC2)c(=O)[nH]1 the results were Dicer inh 0.84.
Screening O=C(OCc1nccn1Cc1ccc(Cl)cc1)c1ccc(Cl)cc1 returned Dicer inh -1.41.
Screening Cc1cccc(-c2nc(-c3ccc(N4CCN(c5ccc(C(F)(F)F)cn5)CC4)nc3)no2)c1 returned Dicer inh -0.95.
`Cc1cc([N+](=O)[O-])cnc1Sc1ccc(Cl)cc1` gave Dicer inh -0.68.
Screening Cn1c(=O)n(CC(=O)O)c(=O)c2c1nc1n2CCN1c1ccccc1 returned Dicer inh -0.92.
Screening CCOC(=O)Cc1nn(Cc2nc(C)c(C(=O)OCC)s2)c(=O)c2ccccc12 returned Dicer inh -0.54.
Cc1ccsc1/C=C/c1ccnc(SCc2c(Cl)cccc2Cl)n1 was read as Dicer inh 0.09.
For Cc1ccc2oc(-c3ccc(N)cc3)nc2c1 the results were Dicer inh 2.88.
Screening O=C(O)c1ccc(S(=O)(=O)Nc2ccc3oc(=O)sc3c2)cc1 returned Dicer inh 1.15.
`Nc1nonc1C(=O)NCCNCc1cccs1` gave Dicer inh -0.27.
`Cc1cc2nc3c(c(C(F)(F)F)n2n1)CCc1ccccc1-3` gave Dicer inh -1.6.
CCc1cc2c(=O)c(-c3nc4ccccc4[nH]3)coc2c(CN2CCCC(C)C2)c1O (configuration not stated) was read as Dicer inh 3.32*.
Screening COc1ccc2oc(-c3ccc(C)c(N)c3)nc2c1 returned Dicer inh 2.12.
N#CC1=C2N=C(N)c3ccccc3N2C2=C(C(=O)CC(c3ccccc3)C2)C1c1ccc2c(c1)OCO2 (configuration not stated) was read as Dicer inh 3.41*.
`COc1ccc(-c2nc3cc(N)ccc3o2)cc1Br` gave Dicer inh 3.24*.
For Cc1occc1-c1nnc(SCC(=O)c2ccc(Br)cc2)o1 the results were Dicer inh -1.04.
For O=C(Nc1cnc2ccc(Cl)cn2c1=O)c1ccccc1 the results were Dicer inh -0.13.
`Oc1ccccc1C1=NN2C(C1)c1ccccc1OC2c1cccs1` (configuration not stated) gave Dicer inh 6.79.
For CCn1c(NCc2ccncc2)nc2ccccc21 the results were Dicer inh 1.99.
O=C1C2ON(c3ccccc3)C(c3cccnc3)C2C(=O)N1c1ccc(F)cc1 (configuration not stated) was read as Dicer inh 0.56.

Assay outcomes: PubChem BioAssay, Center for Chemical Genomics, University of Michigan
